Measured values: ChEMBL document CHEMBL3988442, “University of Dundee, Small-Polar-MMV Screening Library” (2021)
Out of some 66,000 compounds screened, about 960 (1.5%) showed an effect of 50% or more. The sample as a whole holds a higher share of strong results than the screen did.

System: Trypanosoma brucei
Assay: Trypanosoma brucei 72 hour study
Format: functional, organism-based
Design: scale not given: in the data most compounds retested in dose-response had high values

CS(=O)(=O)NCC(=O)NC(Cc1ccccc1)C1CCCC1 (configuration not stated)
Percent Effect (30.3 µM, […]): -60.62%

CS(=O)(=O)CCC(=O)NC1CC(c2ccccc2Cl)C1 (configuration not stated)
Percent Effect (30 µM, 30.03 µM): -26.6%

CN(CC(=O)NC(Cc1ccccc1)C1CCCC1)S(C)(=O)=O (configuration not stated)
Percent Effect (30.3 µM, […]): 62.9%

CNc1nc(C)c(C(=O)N2C[C@H]3CC[C@@H]2CN(c2cnccn2)C3)s1
Percent Effect (30 µM, 30.03 µM): -23.46%

CC1CN(C)CCN1C(=O)c1cnn(-c2cccc(Cl)c2)c1 (configuration not stated)
Percent Effect (30.3 µM, […]): -22.44% | Percent Effect (10 mM, 10 mM as filed; unlikely as a test dose): -40.4%

COCC1CC2(CCN(Cc3ccoc3)CC2)CN1C(C)C.O=C(O)C(F)(F)F.O=C(O)C(F)(F)F (configuration not stated)
Percent Effect (30 µM, 30.03 µM): 26.61%

CCN(CC)C(=O)CN1CCc2nc(C3CCNCC3)nc(NC)c2C1.Cl
Percent Effect (30.3 µM, […]): -15.23%

CCC(=O)Nc1ccc2c(c1)C1(CCOCC1)CN2CCOC.O=C(O)C(F)(F)F
Percent Effect (30.3 µM, […]): -49.74%

CN(Cc1ccccc1F)C(=O)Cn1cc(NC(=O)C(C)(C)C)cn1
Percent Effect (30.3 µM, […]): -0.06216%

CC(C)NC(=O)N1CCN(CC2CC2)CC2(CNC(=O)C2)C1.O=C(O)C(F)(F)F (configuration not stated)
Percent Effect (30 µM, 30.03 µM): -4.336%

COc1ccccc1C1(CNCc2ccc(C#N)cc2)CCOCC1
Percent Effect (30.3 µM, […]): 29.93%

COc1ccccc1C1(CNCc2cccc(O)c2)CCOCC1
Percent Effect (30.3 µM, […]): 15.56%

COc1ccccc1C1(CNCc2cccc(C#N)c2)CCOCC1
Percent Effect (30.3 µM, […]): 67.18%

CC(=O)Nc1ccc(Oc2cc(C)nc(C3CCCNC3)c2)cc1.Cl (configuration not stated)
Percent Effect (30.3 µM, […]): -25.31%

Cc1cc(Oc2ccc(NC(=O)C3CC3)cc2)cc(C2CCNCC2)n1.Cl
Percent Effect (30.3 µM, […]): 99.81%

CC(=O)Nc1ccc(Oc2cc(C)nc(C3CCNCC3)c2)cc1.Cl
Percent Effect (30.3 µM, […]): 0.5571%

CS(=O)(=O)N1CCC(Nc2ccnc3ccc(Cl)cc23)CC1
Percent Effect (30.3 µM, […]): -667%

NC(=O)CN1CCC(Nc2ccnc3ccc(Cl)cc23)CC1
Percent Effect (30.3 µM, […]): 62.45%

COCC(=O)N1CCC(Nc2ccnc3ccc(Cl)cc23)CC1
Percent Effect (30.3 µM, […]): -10.12%

O=C1N(Cc2ccc(F)c(F)c2)CCCC1(O)CNCC1CCCCC1 (configuration not stated)
Percent Effect (30 µM, 30.03 µM): -26.1%

CC(NC(=O)CCC(C)(C)C)C(=O)Nc1ccc(-n2cncn2)cc1 (configuration not stated)
Percent Effect (30 µM, 30.03 µM): -4.525%

O=C1N(Cc2ccc(F)c(F)c2)CCCC12CCN(C1CCCC1)C2 (configuration not stated)
Percent Effect (30 µM, 30.03 µM): -86.64%

O=C1N(Cc2ccc(F)c(F)c2)CCCC12CCN(C1CCSCC1)C2 (configuration not stated)
Percent Effect (30 µM, 30.03 µM): 50.02%

O=C1N(Cc2ccc(F)c(F)c2)CCCC12CCN(C1CCCCC1)C2 (configuration not stated)
Percent Effect (30 µM, 30.03 µM): 6.711%

COCCNC(=O)[C@@]12CCO[C@@H]1CCN(Cc1ccc(OC)cc1)C2.O=C(O)C(F)(F)F
Percent Effect (30 µM, 30.03 µM): 7.509%

CS(=O)(=O)c1ccc(CN2C[C@H]3CC[C@@H]2CN(c2ncccn2)C3)cc1
Percent Effect (30 µM, 30.03 µM): -59.99%

Cc1ccc(C#N)c(N2CCC(c3nccn3Cc3cscn3)CC2)n1
Percent Effect (30 µM, 30.03 µM): 31.21%

Cc1ccc(C#N)c(N2CCC(c3nccn3CCN(C)C)CC2)n1
Percent Effect (30 µM, 30.03 µM): 57.26%

CN(C)CCn1ccnc1C1CCN(c2cc(N)nc(N)n2)CC1
Percent Effect (30 µM, 30.03 µM): 1.166%

O=C1C[C@H]2CC[C@@H](CN1)N2C(=O)CCc1ccc2c(c1)OCO2
Percent Effect (30.3 µM, […]): 6.652%

COc1ccc(C2=CCN(C(=O)C3CCN(C)C(=O)C3)CC2)cc1 (configuration not stated)
Percent Effect (30 µM, 30.03 µM): 57.6%

COc1ccc(C2=CCN(C(=O)C3CCC3)CC2)cc1
Percent Effect (30.3 µM, […]): -20.1%

Cc1ccc(C2=CCN(C(=O)C3CCN(C)C(=O)C3)CC2)cc1 (configuration not stated)
Percent Effect (30.3 µM, […]): -12.11%

CC(C)OCCCN(Cc1ccncc1)Cc1cccc(F)c1.Cl
Percent Effect (30.3 µM, […]): -29.62%

Cc1ccccc1C1(C(=O)NCCN2CCC(C)CC2)CCOCC1
Percent Effect (30.3 µM, […]): 1.423%

COc1ccccc1C1(CNc2snc(Cl)c2C#N)CCCC1
Percent Effect (30.3 µM, […]): 35.81%

N#Cc1c(Cl)nsc1NCC1(c2ccccc2)CCC1
Percent Effect (30.3 µM, […]): 100.1%

COc1ccccc1C1(CNc2snc(Cl)c2C#N)CCOCC1
Percent Effect (30.3 µM, […]): 0.1302%

Cc1cccc(N2CCc3ncc(CNc4ccccn4)n3CC2)n1.O=C(O)C(F)(F)F.O=C(O)C(F)(F)F
Percent Effect (30.3 µM, […]): -45.99%

Cl.NCC(=O)N1CCCC1c1nccnc1Nc1ncccn1 (configuration not stated)
Percent Effect (30.3 µM, […]): -17.2%

C=C(C)CN1CCN(Cc2cnc(-c3ccc(OC)cc3)nc2)CC1.O=C(O)CC(O)(CC(=O)O)C(=O)O
Percent Effect (30.3 µM, […]): 2.32%

Cc1ccc(N[C@@H]2CN(Cc3cc(C)on3)C[C@@H]3CCCO[C@@H]32)nn1.O=C(O)C(F)(F)F.O=C(O)C(F)(F)F
Percent Effect (30.3 µM, […]): -34.05%

Cc1noc(C)c1CNc1c(N2CCCC2)cccc1N1CCCC1
Percent Effect (30.3 µM, […]): 99.93%

COc1ccccc1N1CCC(NCc2c(C)noc2C)C1 (configuration not stated)
Percent Effect (30 µM, 30.03 µM): -20.42%

Cc1noc(CNc2c(N3CCCC3)cccc2N2CCCC2)n1
Percent Effect (30.3 µM, […]): -1.503%

O=C(NCc1ccco1)[C@@H]1CCO[C@@H]2CCN(C3CCOCC3)C[C@H]21.O=C(O)C(F)(F)F
Percent Effect (30 µM, 30.03 µM): -32.7%
